This note sets out measurements from PubChem BioAssay (NCI).

Each structure is given as a SMILES string. About 83,000 compounds went through this panel and 20% of them were active in at least one assay; those are over-represented in the sample as a whole.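 Growth was measured after 48 h exposure to one concentration of compound in 96-well plates. Values under 10 count as active.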 A number with no mark means an inactive call. The source made the active and inactive calls.

Test systems include SK-MEL-2 melanoma; EKVX NSCLC; SN12C renal; UO-31 renal; TK-10 renal; ACHN renal; CAKI-1 renal; A498 renal; CCRF-CEM leukemia; MOLT-4 leukemia; SR leukemia; RPMI-8226 leukemia; OVCAR-8 ovarian; OVCAR-5 ovarian; OVCAR-4 ovarian; SK-OV-3 ovarian; IGROV1 ovarian; OVCAR-3 ovarian; HS 578T breast; NCI/ADR-RES ovarian.
What all share (test): NCI-60 one-dose screen, 48 h (100 = growth as untreated, 0 = no growth, -100 = all killed)
What all share (details): 10 µM unless noted

As to `NC(=O)c1cc(I)ccc1NC(=O)/C=C/c1ccccc1Cl`, the growth with SK-MEL-2 melanoma is 75.1%; in the experiment with EKVX NSCLC, 28%; in the experiment on SN12C renal, 40.7%; in the experiment on UO-31 renal, 30.6%; with TK-10 renal it was 62.3%; in the experiment with ACHN renal, 56.2%. Moreover, the growth in the experiment on CAKI-1 renal is 13%; in the experiment with A498 renal, 62.4%; with CCRF-CEM leukemia, -19.6% (active); with MOLT-4 leukemia it was 10.4%; in the experiment with SR leukemia it was -30.4% (active); with RPMI-8226 leukemia, -11.5% (active). The growth in the experiment on OVCAR-8 ovarian is 31.3%; in the experiment with OVCAR-5 ovarian, 38.2%; in the experiment on OVCAR-4 ovarian it was 9.92% (active); in the experiment on SK-OV-3 ovarian, 4.87% (active); with IGROV1 ovarian, 77.5%; with OVCAR-3 ovarian, -40.8% (active). Further, the growth was -17.6% (active) with HS 578T breast and 8.88% (active) with NCI/ADR-RES ovarian.
On to `Cc1nn(-c2ccc(F)cc2)c2ncnc(Oc3ccc(NC(=O)Nc4ccc(Cl)c(C(F)(F)F)c4)cc3)c12`, for which the growth in the experiment with SK-MEL-2 melanoma is 102%; with EKVX NSCLC, 105%; in the experiment on SN12C renal it was 95.1%; in the experiment with UO-31 renal, 100%; in the experiment on TK-10 renal, 104%; in the experiment with ACHN renal, 102%. Also, the growth in the experiment on CAKI-1 renal was 95.3%; in the experiment on A498 renal, 99.2%; with CCRF-CEM leukemia, 102%; in the experiment on MOLT-4 leukemia, 104%; in the experiment on SR leukemia, 110%; in the experiment with RPMI-8226 leukemia, 98.7%. Besides, the growth is 96.5% in the experiment with OVCAR-8 ovarian; 99.3% with OVCAR-5 ovarian; 110% in the experiment on OVCAR-4 ovarian; 92.6% in the experiment on SK-OV-3 ovarian; 102% in the experiment on IGROV1 ovarian; 114% in the experiment on OVCAR-3 ovarian. Besides, in the experiment on NCI/ADR-RES ovarian, the growth is 98.5%.
For `O=C(COc1cccc(/C=C2\COc3ccccc3C2=O)c1)Nc1nccs1`, the growth is 65% with SK-MEL-2 melanoma; 72.2% in the experiment with EKVX NSCLC; 78.4% with SN12C renal; 67.3% with UO-31 renal; 64.2% in the experiment on TK-10 renal; 88.2% in the experiment on ACHN renal. Further, the growth with CAKI-1 renal is 83.5%; in the experiment with A498 renal, 102%; in the experiment on CCRF-CEM leukemia, -58.5% (active); with MOLT-4 leukemia, -48.4% (active); with SR leukemia it was -73.8% (active); with RPMI-8226 leukemia, -67% (active). For the same molecule, the growth was 20.3% with OVCAR-8 ovarian; 81.8% with OVCAR-5 ovarian; 97.2% with OVCAR-4 ovarian; 99.8% in the experiment on SK-OV-3 ovarian; 5.16% (active) with IGROV1 ovarian; 73.8% in the experiment with OVCAR-3 ovarian. The growth with HS 578T breast is -6.5% (active); in the experiment with NCI/ADR-RES ovarian it was 45.6%.
As for `C#CCOc1ccc2ncnc(NCc3cccc(NC(=O)CCl)c3)c2c1`, the growth in the experiment on SK-MEL-2 melanoma was 39.7% [8.25 µM]; with EKVX NSCLC, 65.6% [8.25 µM]; in the experiment on SN12C renal it was 25.8% [8.25 µM]; with UO-31 renal it was 84.9% [8.25 µM]; with TK-10 renal, 74.1% [8.25 µM]; in the experiment with ACHN renal it was 39.5% [8.25 µM]. Further, the growth was 73.3% [8.25 µM] in the experiment with CAKI-1 renal; 77.9% [8.25 µM] in the experiment with A498 renal; 4.16% [8.25 µM] (active) with CCRF-CEM leukemia; 3.48% [8.25 µM] (active) in the experiment on MOLT-4 leukemia; 15.7% [8.25 µM] with SR leukemia; 21% [8.25 µM] in the experiment on RPMI-8226 leukemia. Also, the growth in the experiment on OVCAR-8 ovarian was 17.2% [8.25 µM]; with OVCAR-5 ovarian, 55.3% [8.25 µM]; in the experiment with OVCAR-4 ovarian, 31.6% [8.25 µM]; in the experiment with SK-OV-3 ovarian, 83% [8.25 µM]; with IGROV1 ovarian it was -68.1% [8.25 µM] (active); with OVCAR-3 ovarian, 24.2% [8.25 µM]. The growth with HS 578T breast was 50.2% [8.25 µM]; in the experiment on NCI/ADR-RES ovarian it was 77.7% [8.25 µM].
With `O=S(=O)(Nc1ccc(NS(=O)(=O)c2ccccc2)c(Cl)c1)c1ccccc1`, the growth with SK-MEL-2 melanoma is 91.6%; with EKVX NSCLC it was 106%; with SN12C renal, 102%; with UO-31 renal, 88.7%; in the experiment with TK-10 renal it was 100%; in the experiment on ACHN renal, 105%. Moreover, the growth in the experiment with CAKI-1 renal is 92.4%; with A498 renal it was 113%; with CCRF-CEM leukemia it was 92%; with MOLT-4 leukemia, 79%; with SR leukemia, 90.9%; with RPMI-8226 leukemia, 90.8%. Further, the growth with OVCAR-8 ovarian is 103%; in the experiment with OVCAR-5 ovarian, 108%; with OVCAR-4 ovarian, 100%; in the experiment with SK-OV-3 ovarian, 104%; with IGROV1 ovarian, 98.6%; in the experiment on OVCAR-3 ovarian, 104%. The growth in the experiment with HS 578T breast is 103%; in the experiment on NCI/ADR-RES ovarian it was 100%.
For `O=C1c2cc3c(cc2-c2c1c1ccc(Cl)cc1c(=O)n2CCCN1CCOCC1)OCO3`, the growth with SK-MEL-2 melanoma is 100%; with EKVX NSCLC it was 93.8%; in the experiment on SN12C renal, 46.3%; with UO-31 renal, 44.5%; in the experiment on TK-10 renal, 103%; in the experiment with ACHN renal, 13.1%. In addition, the growth is 21.4% with CAKI-1 renal; 76.2% in the experiment on A498 renal; 20.7% with CCRF-CEM leukemia; 8.7% (active) with MOLT-4 leukemia; 4.71% (active) in the experiment with SR leukemia; 60.8% with RPMI-8226 leukemia. Further, the growth is 70.9% in the experiment with OVCAR-8 ovarian; 109% with OVCAR-5 ovarian; 91.9% in the experiment with OVCAR-4 ovarian; 33.4% in the experiment on SK-OV-3 ovarian; 82.6% with IGROV1 ovarian; 86.5% in the experiment with OVCAR-3 ovarian. In addition, the growth with HS 578T breast was 108%; in the experiment with NCI/ADR-RES ovarian it was 45.9%.
